Screens from PubChem BioAssay.
JMJD2A Tudor inh: qHTS Assay for Inhibitors of JMJD2A-Tudor Domain | actives 4.4% (n = 390,000) | AlphaScreen JMJD2A-Tudor / H3K4me3 peptide binding | Potency, µM (series often up to 114 µM), usual class: inhibitors; note: nearly all actives have a fitted effect of over 50% in size
Sfp PPTase inh: qHTS Assay for Inhibitors of Bacillus subtilis Sfp phosphopantetheinyl transferase (PPTase); 4'-phosphopantetheinyl transferase ffp (Bacillus subtilis), Q9F4F7; actives 3.5% (n = 310,000); Biochemical Sfp PPTase activity, qHTS; Potency, µM, hits mostly inhibitors;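 note: the enzyme is Sfp with the accession as filed and its product quenches rhodamine fluorescence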
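Fluorescence-quenching assay with 15 nM Sfp, 5 uM rhodamine-CoA and 12.5 uM BHQ-2-labelled ybbR peptide in pH 7.6 Hepes/MgCl2 buffer. Enzyme was pre-incubated with compound for 15 min at room temperature. Rate was taken from the 30-min fluorescence change (525/598 nm).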
G9a block: qHTS Assay for Inhibitors of Histone Lysine Methyltransferase G9a. G9a H3K9 monomethylation, AlphaScreen, 2 h. actives 8.8% (n = 350,000). Potency, µM (doses to about 102 µM), most hits filed as inhibitors; note: nearly all actives have a fitted effect of over 75% in size
Target sequence (Q96KQ7 913-1193 limits assumed): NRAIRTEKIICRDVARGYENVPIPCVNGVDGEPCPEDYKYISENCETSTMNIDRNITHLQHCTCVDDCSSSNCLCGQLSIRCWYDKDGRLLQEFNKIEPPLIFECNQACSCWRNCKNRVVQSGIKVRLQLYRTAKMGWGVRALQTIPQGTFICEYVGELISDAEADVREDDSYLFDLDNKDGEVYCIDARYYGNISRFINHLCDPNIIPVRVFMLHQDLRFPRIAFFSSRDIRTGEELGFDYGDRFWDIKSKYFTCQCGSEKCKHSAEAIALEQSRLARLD
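Signal arises when biotinylated H3K9 peptide, once monomethylated, bridges streptavidin donor and antibody-captured acceptor beads. Enzyme at 20 nM was preincubated 15 min with test compounds; peptide 500 nM and SAM 20 uM then reacted for 2 h.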
HP1b chromo inh: HTS for Inhibitors of HP1-beta Chromodomain Interactions with Methylated Histone Tails | Chromobox protein homolog 1 (Homo sapiens), P83916 | AlphaScreen HP1-beta / biotin-H3K9me3 peptide binding | Potency, µM (highest dose often 114 µM), hits mostly inhibitors | actives 0.56% (n = 390,000) | AID 540317, 2011; note: nearly all actives have a fitted effect of over 70% in size
Target sequence (P83916 whole entry, looked up): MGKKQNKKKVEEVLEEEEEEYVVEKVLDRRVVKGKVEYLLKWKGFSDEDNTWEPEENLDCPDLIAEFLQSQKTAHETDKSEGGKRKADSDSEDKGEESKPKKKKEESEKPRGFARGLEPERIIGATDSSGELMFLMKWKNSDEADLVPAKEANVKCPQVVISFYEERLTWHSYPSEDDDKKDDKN
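AlphaScreen: HP1-beta (50 nM) preformed 30 min with biotin-H3(1-18)K9me3 peptide (50 nM) in PBS pH 7.4, 0.01% Tween-20. Compound added for 30 min at RT, then streptavidin donor/nickel chelate acceptor beads (10 ug/mL) for 30 min.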
L3MBTL1 inh: qHTS Assay for the Inhibitors of L3MBTL1 | Lethal(3)malignant brain tumor-like protein 1 (Homo sapiens), Q9Y468 | AlphaScreen L3MBTL1–H3K9me1 peptide binding | Potency, µM (series often up to 57.1 µM), actives largely listed as inhibitors | actives 0.66% (n = 230,000) | AID 485360, 2010; note: nearly all actives have a fitted effect of over 60% in size
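AlphaScreen assay: L3MBTL1 (50 nM final) was preincubated 30 min at room temperature with biotinylated H3(1-15)K9me1 peptide (75 nM final), then 30 min with library compounds; streptavidin donor and nickel chelate acceptor beads (10 ug/mL final) added, 30 min dark.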
BAZ2B inh: qHTS Assay for Inhibitors of BAZ2B; Potency, µM (doses to about 114 µM), actives largely listed as inhibitors; AlphaScreen BAZ2B-H3K14Ac peptide displacement; actives 4.4% (n = 360,000); note: nearly all actives have a fitted effect of over 60% in size
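AlphaScreen displacement of biotin-H3(5-23)K14Ac peptide (50 nM final) from BAZ2B (50 nM final) in PBS pH 7.4, 0.01% Tween-20; complex preformed 30 min RT, then compounds (top 110 uM) 30 min RT, beads 20 min dark.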
ME-1 prolif: qHTS Assay for Compounds Blocking the Interaction Between CBF-beta and RUNX1 for the Treatment of Acute Myeloid Leukemia: ME-1 cellular proliferation; shares compounds with BAZ2B inh; ME-1 cell proliferation, ATP luminescence, 48 h; Potency, µM (top dose mostly 56.1 µM), hits mostly inhibitors; actives 20% (n = 140); AID 504370, 2011
Numbers stand for hits; i = inactive; ? = inconclusive; nt = no result given; [ ] = another dose, or the depositor's remark. Only some compounds are listed: those with a hit (about 12% of all), similar ones and a draw of the others. Calls come from the whole dose curve; as a rule, active = well fitted curve in the direction sought with a large enough effect; inconclusive = small, poorly fitted or top-dose-only effect, or another doubt; inactive = no such curve, though single readings can be large; an effect the other way counts as inactive or inconclusive.

SMILES	JMJD2A Tudor inh	Sfp PPTase inh	G9a block	HP1b chromo inh	L3MBTL1 inh	BAZ2B inh	ME-1 prolif
Brc1ccc(C2Nc3cccc4cccc(c34)N2)o1	?	?	20µM	?	i	?	i
Oc1ccc(/C=N/NC(=S)Nc2cccnc2)c(O)c1O	3.5µM	3.5µM	i	5µM	nt	2.2µM	?
O=C(CSc1ccc(Cl)cc1)N1CCOCC1	i	i	i[12.7 µM]	i	nt	i	nt
Cc1c(Cl)cccc1NC(=S)N(CCN(C)C)C(C)c1ccccn1 (stereo not drawn)	i	i	i	i	nt	50µM	i
COc1ccc(-c2csc(N)n2)cc1	i	i	?	i	i	i	i
Cc1nn(-c2ccccc2)c(-n2cccc2)c1C(=O)NCCCN1CCN(c2ccccc2F)CC1	?	nt	i	i	nt	i	nt
O=S(=O)(NCC(c1ccco1)S(=O)(=O)c1ccccc1)c1cc(F)ccc1F (stereo not drawn)	i	nt	i	i	nt	i	nt
COC(=O)C1=C(C(=O)OC)[C@@H]2Nc3ccccc3[C@@]23C[C@@H](C(=O)OC)N(S(=O)(=O)c2ccc4c(c2)OCCN4C)C3=N1	nt	i	nt	nt	nt	nt	nt
O=c1oc2c(O)c(O)cc3c(=O)oc4c(O)c(O)cc1c4c23	0.71µM	?	1.3µM	?	?	0.79µM	i
Cc1ccccc1NC(=S)N(CCN(C)C)C(C)c1ccccn1 (stereo not drawn)	i	i	i	i	nt	?	i
Fc1ccc([C@H]2CCNCC2COc2ccc3c(c2)OCO3)cc1 (stereo partly drawn)	nt	i	i[2.33 µM]	nt	nt	nt	i
S=C(NCc1ccc(Cl)cc1)NCc1ccccn1	i	i	i	i	i	i	nt
Cc1ccc(CCNC(=O)c2ccc(CSCc3ccccc3Cl)o2)cc1	i	nt	i	i	nt	i	nt
Cc1ccc(C)c(NC(=O)CSc2ncc3c(n2)-c2ccc(Cl)cc2N(C)S3(=O)=O)c1	i	nt	i	i	nt	i	nt
COc1ccc(-n2ncc3c(NC4CCCC4)ncnc32)cc1	i	nt	i	i	nt	i	nt
CCOc1ccc(-c2c(=O)n(OCc3ccccn3)c3ccccc3[n+]2[O-])cc1	i	?	i	i	i	i	nt
Cc1ccccc1C[C@H](C(=O)O)N1C(=O)c2ccc(C(=O)O)cc2C1=O	i	i	i[12.7 µM]	nt	i	i	nt
CCOC(=O)[C@H](CCc1ccccc1)N[C@@H](C)C(=O)N1[C@H](C(=O)O)C[C@H]2CCCC[C@@H]21	nt	i	i	nt	nt	nt	i
COc1ccc(-c2cc3nc(C)c(CCC(=O)N4CCN(c5ccc(F)cc5)CC4)c(C)n3n2)c(OC)c1	i	nt	?	i	nt	i	nt
COc1ccc(OC)c(-c2c3cc(O)c(=O)cc-3oc3cc(O)c(O)cc23)c1	1.6µM	11µM	6.3µM	?	0.79µM	2.8µM	22µM
COc1ccc(CN2C(=O)C(NC(=O)c3ccccc3C)(C(F)(F)F)N=C2c2ccccc2)cc1 (stereo not drawn)	i	nt	i	i	nt	i	nt
CCOC(=O)C1CCN(S(=O)(=O)c2ccc(N3CCCCS3(=O)=O)cc2)CC1	i	nt	i[12.7 µM]	i	nt	i	nt
Oc1ccc(/C=N/NC(=S)Nc2cccnc2)c(O)c1	40µM	i	25µM	i	8.9µM	2.8µM	14µM
COc1ccc(C(=O)N=c2nc(-c3ccccc3)n(-c3ccccc3)s2)cc1	i	nt	nt	i	nt	nt	nt
Cc1ccc(-c2nc(SCC(=O)NCc3ccco3)c3c(=O)n(C)c(=O)n(C)c3n2)cc1	i	nt	i	i	nt	i	nt
O=C(NN1C(=O)CSC1=S)C(=O)NN1C(=O)CSC1=S	32µM	?	?	i	0.79µM	?	i
O=S(=O)(c1ccc2nc(-c3ccco3)c(-c3ccco3)nc2c1)N1CCOCC1	79µM	10µM	2µM	i	i	50µM	i
